A selection: hits, their analogues and other compounds. The true share with any hit is near 1.8%.
12-LOX inh: blocks human arachidonate 12S-lipoxygenase | P18054 | purified 12hLO, xylenol orange hydroperoxide absorbance | Potency, µM (titrated, usually from 108 µM), inactives show at the highest dose activity change, negative = inhibition, actives largely listed as inhibitors | hit rate 1.1% among 580,000 | AID 1671190; note: potency is the fitted concentration of half-maximal effect; % is set by controls: 0 for no effect and ±100 for the full control effect
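Hydroperoxide product was detected by ferrous iron/xylenol orange as the 573 to 405 nm absorbance ratio. Arachidonic acid at 40 uM (final) was turned over for 30 min at room temperature by 150 nM human 12hLO, pH 7.0 Hepes buffer, after 15 min compound preincubation.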
KCNH2 3.1 inh: KCNH2 3.1 (human) potassium channel inhibition; U2OS KCNH2 3.1, thallium flux FluxOr; stronger effect = lower value; activity change, % (tested at about 1.8 µM); hit rate 0.95% among 340,000; AID 720553;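 active = maximum activity change below -70%; inconclusive = maximum activity change from -70% to -50%; inactive = maximum activity change above -50%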;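 note: thallium influx rate constant from kinetic fluorescence after stimulation buffer; % is set by controls: 0 for no effect and ±100 for the full control effect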
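Thallium flux read-out: FluxOr dye with Red40 quencher in HBSS/HEPES, 45 min at RT. Rate constants from kinetic reads were normalized to positive and negative DMSO controls. Cells: U2OS virally expressing the 3.1 isoform.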
AT treatment: candidate therapy for ataxia-telangiectasia. F2112 A-T fibroblasts, KAP-1 phosphorylation AlphaLISA; neocarzinostatin DNA damage 30 min before lysis. Potency, µM (top dose mostly 57.5 µM), inactives show at the highest dose activation, most hits filed as activators. hit rate 0.19% among 320,000. AID 485349; note: potency is the fitted concentration of half-maximal effect; % of control where 0% means no effect; nearly all actives have a fitted effect of over 45% in size
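hTERT-immortalized A-T patient fibroblasts (F2112), 500 cells/well in OPTI-MEM, 1% FBS, got compounds for 60 min, then NCS for 30 min at 37C. Lysates were then assayed for phospho-KAP-1 by AlphaLISA (anti-pKAP1 donor, anti-KAP1 acceptor beads), 6 hr at 25C.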
KCNH2 WT inh: inhibitors of human wildtype KCNH2 potassium channel. AID 720551. hit rate 0.37% among 340,000. activity change, % at 1.84 µM. U2OS, BacMam KCNH2, thallium flux FluxOr; stronger effect = lower value. Q12809;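 active = maximum activity change below -70%; inconclusive = maximum activity change between -70% and -50%; inactive = maximum activity change above -50%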; note: % is set by controls: 0 for no effect and ±100 for the full control effect
Target sequence (Q12809 whole entry, looked up): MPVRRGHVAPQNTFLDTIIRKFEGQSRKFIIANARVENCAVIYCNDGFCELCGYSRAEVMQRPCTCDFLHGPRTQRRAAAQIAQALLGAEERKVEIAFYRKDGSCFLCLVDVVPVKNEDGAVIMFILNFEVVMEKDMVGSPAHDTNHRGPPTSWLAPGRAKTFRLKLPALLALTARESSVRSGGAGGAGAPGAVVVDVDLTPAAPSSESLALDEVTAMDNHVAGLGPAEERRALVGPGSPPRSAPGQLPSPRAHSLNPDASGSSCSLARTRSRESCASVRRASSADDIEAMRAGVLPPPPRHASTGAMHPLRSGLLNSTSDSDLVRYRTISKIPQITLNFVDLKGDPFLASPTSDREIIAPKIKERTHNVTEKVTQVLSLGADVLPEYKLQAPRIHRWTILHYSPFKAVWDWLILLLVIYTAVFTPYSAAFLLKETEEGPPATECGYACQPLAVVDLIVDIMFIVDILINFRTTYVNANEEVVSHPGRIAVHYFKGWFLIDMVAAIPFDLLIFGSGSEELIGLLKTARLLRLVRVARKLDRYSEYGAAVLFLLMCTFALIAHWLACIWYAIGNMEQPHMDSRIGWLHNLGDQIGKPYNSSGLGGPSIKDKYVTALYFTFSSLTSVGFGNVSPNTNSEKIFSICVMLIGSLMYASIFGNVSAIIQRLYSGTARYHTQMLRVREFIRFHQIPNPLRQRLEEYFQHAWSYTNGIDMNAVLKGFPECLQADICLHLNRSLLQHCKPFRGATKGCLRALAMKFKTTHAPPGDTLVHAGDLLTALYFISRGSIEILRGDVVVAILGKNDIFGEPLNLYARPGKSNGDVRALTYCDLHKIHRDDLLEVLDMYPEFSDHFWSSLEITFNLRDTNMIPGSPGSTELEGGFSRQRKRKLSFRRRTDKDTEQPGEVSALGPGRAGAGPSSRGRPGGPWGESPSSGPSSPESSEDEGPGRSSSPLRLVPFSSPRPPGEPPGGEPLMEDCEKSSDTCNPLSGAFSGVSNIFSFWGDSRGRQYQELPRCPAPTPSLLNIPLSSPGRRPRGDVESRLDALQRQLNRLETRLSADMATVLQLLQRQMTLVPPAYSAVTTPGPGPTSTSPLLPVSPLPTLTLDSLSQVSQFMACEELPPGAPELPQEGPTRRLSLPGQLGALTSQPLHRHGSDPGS
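U2OS cells transduced with wild-type KCNH2 virus are loaded with FluxOr dye for 45 min, and thallium flux is measured in kinetic reads before and after stimulation buffer. Rate constants are normalized to DMSO controls.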
* = called active by the depositor; ? = inconclusive; nt = no result given; ! = a repeat was not active; [ ] = dose if it differs, or a comment. Unless noted, calls come from the whole dose curve; as a rule, active = well fitted curve in the direction sought with a large enough effect; inconclusive = small, poorly fitted or top-dose-only effect, or another doubt; inactive = no such curve, though single readings can be large; an effect the other way counts as inactive or inconclusive.

SMILES	12-LOX inh	KCNH2 3.1 inh	AT treatment	KCNH2 WT inh
CCC(Oc1ccccc1)C(=O)N1CCC(C(N)=O)CC1 (centres undefined)	0.0%	-2.2	5.3%	-109.1*
C[C@@H]1CN([C@@H](C)CO)C(=O)c2cc(C#CC3CCCCC3)cnc2O[C@@H]1CN(C)S(=O)(=O)c1ccc(F)cc1	39.8µM*	-16.5	nt	-3.8
Oc1ccc(/C=N/N2CCN(C3c4ccccc4-c4ccccc43)CC2)cc1O	17.8µM*	4.9	-7.6%	-3.3
O=C(Nc1ccccc1)c1nnsc1S(=O)c1ccc(Cl)cc1 (centres undefined)	14.1µM*	-30.8	-5.3%	2.0
CNc1ncncc1-c1ccc(C(=O)N(C)C)cc1	31.6µM*	nt	nt	nt
O=C(Nc1cccc(-c2cccc(F)c2)c1)C1CCN(Cc2ccc(CO)o2)CC1	38.2%	-13.1	6.8%	8.4
O=c1cc(CSc2ccc(Cl)cc2)[nH]c2[nH]n(-c3ccccc3)c(=O)c12	39.8µM*	9.2	-10.5%	-13.3
CC(=O)Nc1sc(/C(C#N)=C/c2ccc(Cl)c(Cl)c2)nc1-c1ccc(C)cc1	-16.7%	14.6	15.8µM*	-8.3
C=CCN(c1ccccc1)S(=O)(=O)c1ccc2[nH]cc(C(=O)NCCOC)c(=O)c2c1	?	2.9	-1.9%	-2.0
COC(=O)C1CCCCN1S(=O)(=O)c1cc(C)ccc1F (centres undefined)	-1.1%	nt	nt	nt
COc1ccc(/C=C/c2nc(C#N)c(N(C)C)o2)cc1OC	-20.0%	nt	nt	nt
COc1ccccc1C(=O)Nc1ccc(C(=O)/C=C/c2cccs2)cc1	-17.9%	-82.6*	5.4%	64.6
COc1ccccc1C(=O)COC(=O)Cc1coc2cc(C)ccc12	10.1%	nt	nt	nt
O=C(CN1CCN(Cc2cccs2)CC1)Nc1cccc2nsnc12	3.6%	nt	nt	nt
COc1cccc(/C=N/NC(=O)NC23CC4CC(CC(C4)C2)C3)c1O	nt	3.6	nt	-1.3
CCS(=O)(=O)C(C)C(=O)Nc1ccc(OC)c(NC(=O)c2ccco2)c1 (centres undefined)	19.8%	nt	nt	nt
O=C(NC(=S)NC12CC3CC(CC(C3)C1)C2)c1ccc(F)cc1	22.4µM*	-17.3	17.5%	-2.7
O=C(COC(=O)c1ccccc1F)NNC(=O)c1ccccc1	-0.8%	11.5	-2.5%	-6.6
O=C1NCCCCCN(C(=O)COc2ccc(F)cc2)[C@H]2CCC[C@@H]12	16.2%	nt	nt	nt
O=C(N/N=C/c1ccc(N2CCOCC2)c([N+](=O)[O-])c1)c1ccc(F)cc1	0.0%	-1.9	0.9%	23.8
CCc1ccc2cc(-c3ccc(C)c(C)c3)cn2c1	25.1µM*	nt	nt	nt
CN(C)C[C@@H]1CN(c2ncccn2)C[C@H]1NC(=O)c1ccc2[nH]ccc2c1	75.3%	nt	nt	nt
CN(C)c1ccc(CNC2(Cc3cc(COc4ccccc4)on3)COC2)cc1	29.1%[176 µM]	nt	nt	nt
O=C(NCCc1csc(-c2cccnc2)n1)c1ccc(Br)o1	15.2%	5.6	-4.8%	-71.1*
CO/N=C/c1ccc(N2CCN(C(=O)c3cccc(C(F)(F)F)c3)CC2)c([N+](=O)[O-])c1	0.0%	-36.9	1.2%	-243.5*
SMILES	12-LOX inh	KCNH2 3.1 inh	AT treatment	KCNH2 WT inh
CCOC(=O)N1CCN(CC(=O)Nc2nc3ccc(OC)cc3s2)CC1	44.7µM*	-2.2	-0.7%	2.9
O=C(Nc1ccc(-c2noc(-c3cccs3)n2)cc1)c1ccc(Br)o1	-47.0%	nt	nt	nt
COc1cccc([S+](=O)([O-])N2CCn3c(nn(-c4ccc(Cl)cc4)c3=O)C2)c1	2.8%[6.33 µM]	nt	nt	nt
COc1ccc(CN2C(=O)c3cccnc3C2O)cc1 (centres undefined)	?	-6.5	1.5%	-12.0
O=C(O)CCCN1C(=O)/C(=C/C=C/c2ccco2)SC1=S	?	-5.2	3.98µM*	-10.2
Cc1ccc(C(=O)N2CCN(c3ccc(NC(=S)NC(=O)Cc4ccccc4)cc3)CC2)cc1	?	-47.6	-4.1%	4.7
CC(C)C(c1nnnn1Cc1ccc(F)cc1)N1CCN(Cc2ccc3c(c2)OCO3)CC1 (centres undefined)	24.0%	-71.4*	5.3%	1.4
CNc1ccnc(-c2ccccc2OC)n1	15.8µM*	nt	nt	nt
Cc1ccc(-n2nc3ccc(N)cc3n2)cc1C	44.7µM*	4.8	25.6%	-2.0
COc1ccc(-c2noc(CC3CCN(C(=O)COc4cccc(C)c4)CC3)n2)cc1	10.6%	nt	nt	nt
O=C(NC(=S)Nc1ccccc1N1CCOCC1)c1ccc(Br)cc1	35.5µM*	8.7	5.5%	6.4
COc1ccc(C(=O)C(C)[n+]2ccc(C)c3ccccc32)cc1[N+](=O)[O-] (centres undefined)	?	-6.4	-1.4%	-140.1*
CCCc1noc(-c2ccn3c(CNC(=O)c4ccc(C)c(F)c4)nnc3c2)n1	50.1µM*	nt	nt	nt
O=C1NC2(CCN(Cc3ccncc3)CC2)COc2ccccc21	46.9%[176 µM]	nt	nt	nt
NNc1nc2ccc(F)cc2s1	6.31µM*	-19.3	-6.2%	-14.1
Cc1sc(/N=C/c2c[nH]c3ccccc23)c(C#N)c1C	20µM*	nt	nt	nt
CC(=O)NNC(=S)Nc1ccc(C)cc1C	31.1%	nt	nt	nt
CSc1ccc(CN2CCC(CO)(Cc3ccc(Cl)cc3)CC2)cc1	?	-100.5*	-0.1%[11.5 µM]	-32.8
c1nc(NCC2(N3CCOCC3)CCCCC2)c2ccsc2n1	2.8%	-5.0	-2.2%	7.5
Cc1nn(CC(=O)NC(c2ccccc2)C2CC2)c(=O)c2ccccc12 (centres undefined)	4.0%	nt	nt	nt
Fc1ccc(N2N=C(c3cccs3)CC2c2ccccc2)cc1 (centres undefined)	?	-9.3	22.4µM*	-0.1
Cc1ccc(OCC(=O)N2CC(C(=O)NCCc3ccncc3)C3(CCOCC3)C2)cc1 (centres undefined)	2.7%	nt	nt	nt
O=C(CSc1nc2ccccc2nc1N1CCCC1)N1CCN(C2CCCCC2)CC1	107.7%	nt	nt	nt
CN(C)c1ccc2nc3ccc(=O)cc-3sc2c1	?	-3.7	nt	7.7
O=C1c2ccccc2C(=O)c2c(O)c(O)cc(O)c21	31.6µM*!	8.9	-7.2%	6.1
SMILES	12-LOX inh	KCNH2 3.1 inh	AT treatment	KCNH2 WT inh
COc1ccc(OC)c(NC(=O)N2CCN(c3ccc(=O)n(-c4ccccc4)n3)CC2)c1	-4.3%	nt	nt	nt
CCOC(=O)CSc1ccc2nnc(-c3ccccc3)n2n1	-17.1%	12.4	0.4%	-9.6
CC1=C(C(=O)Nc2ccc(Cl)cc2C(=O)NCCc2cccs2)SCCO1	20.2%	nt	nt	nt
Fc1cccc(C[n+]2csc3ccccc32)c1	17.8µM*	-7.4	-9.9%	5.3
COc1ccccc1NCCC(=O)OCC(=O)Nc1ccccc1F	159.9%	6.4	6.0%	-4.8
CC(C)(O)C#Cc1ccc(C(=O)NC(Cc2c[nH]c3ccccc23)C(=O)O)cc1 (centres undefined)	-27.1%	nt	nt	nt
CCCn1nc(NC(=O)c2ccco2)c2cc3ccc(C)cc3nc21	-4.7%	8.4	25.5%	0.8
O=C(CCCSc1nnc(SCCCC(=O)c2ccc(F)cc2)s1)c1ccc(F)cc1	20.4%	-36.8	7.4%	3.2
Cc1ccccc1CS(=O)(=O)Cc1ccc(C(=O)NCCc2ccccc2)o1	5.5%	-71.1*	2.7%	5.9

Bioassay records (PubChem)
